# Results published in PubChem BioAssay.
# Active and inactive are the calls of the source.
# Assays:
# [1] = tested on: PRMT1 (protein arginine N-methyltransferase 1); experiment: PRMT1 binders on small-molecule microarrays, primary screen, biochemical, small-molecule microarray, 635 nm fluorescence (AID 1088); settings: small-molecule microarray binding, higher = more signal;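 note: binding of Prmt1 protein to compounds spotted on small-molecule microarray slides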
# [2] = yeast growth modulation, basal conditions, primary screen, YJM789 clinical isolate, OD600, 24 h (AID 1089);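 note: growth of clinical yeast isolate S. cerevisiae YJM 789 seeded 1000 cells per well; test concentration not given here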; settings: S. cerevisiae YJM789 growth, higher = more signal, called active from +8 up or from −8 down
# [3] = fission yeast growth modulation, primary screen, strain 972, OD600, 24 h, no modulator (AID 1090);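 note: basal condition with compound alone and no growth modifier present; test concentration not given here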; settings: S. pombe 972 growth, higher = more signal, called active from +8 up or from −8 down
# [4] = S. cerevisiae growth modulation with rapamycin, primary screen, strain BY4716, OD600, 96 h (AID 1091); settings: higher = more signal, called active from +8 up or from −8 down; note: test concentration not given here
# [5] = molecular target: Torsin-1A-interacting protein 2 (Homo sapiens) (UniProt Q8NFQ8); experiment: LULL1 binders on small-molecule microarray, primary screen, cell lysate, human LULL1 lysate, 635/667 nm fluorescence (AID 1092); settings: hLULL1 lysate binding, 635 nm fluorescence, higher = more signal;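 note: probe is lysate of COS7 cells overexpressing human LULL1; score merges per-feature 667 nm fluorescence with signal-to-noise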
# Torsin-1A-interacting protein 2 (Homo sapiens), sequence (Q8NFQ8 whole entry, looked up): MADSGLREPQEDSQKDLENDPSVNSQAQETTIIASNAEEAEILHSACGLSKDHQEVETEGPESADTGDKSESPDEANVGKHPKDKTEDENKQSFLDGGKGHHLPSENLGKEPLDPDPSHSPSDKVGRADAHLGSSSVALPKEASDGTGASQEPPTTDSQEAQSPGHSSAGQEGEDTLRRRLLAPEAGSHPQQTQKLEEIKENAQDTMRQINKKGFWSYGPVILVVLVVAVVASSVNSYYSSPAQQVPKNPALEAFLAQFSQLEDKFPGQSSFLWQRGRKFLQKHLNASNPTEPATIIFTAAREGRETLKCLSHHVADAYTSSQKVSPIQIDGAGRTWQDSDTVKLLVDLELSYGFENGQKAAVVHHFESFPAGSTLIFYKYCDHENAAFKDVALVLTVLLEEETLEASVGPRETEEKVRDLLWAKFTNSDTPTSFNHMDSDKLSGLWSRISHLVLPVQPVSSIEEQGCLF
# [6] = E. coli growth modulation, two-sided OD650, primary screen, E. coli filamentation project, strain DRC41, 24 h (AID 1093); settings: OD650, 24 h, higher = more signal, called active from +8 up or from −8 down;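 note: MC1000 strain lacking acrAB efflux and sulA so SOS filamentation is blocked; test concentration not given here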
# [7] = small-molecule microarray binders of probe aLefty2, primary screen, biochemical, biotinylated probe, 635/667 nm fluorescence (AID 1094); settings: higher = more signal;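 note: score merges spot fluorescence near 667 nm with spot signal-to-noise ratio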
# [8] = tested on: Noggin (protein binding on small-molecule microarray); experiment: Noggin binders on small-molecule microarray, primary screen, biochemical, 635/667 nm fluorescence (AID 1095); settings: 635 nm fluorescence, higher = more signal;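 note: score merges 667 nm feature fluorescence with signal to noise over triplicate slides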
# [9] = molecular target: Neurogenic locus notch homolog protein 3 (Homo sapiens) (UniProt Q9UM47); experiment: NOTCH3 binders on small-molecule microarray, primary screen, biochemical, 635/667 nm fluorescence (AID 1096); settings: NOTCH3 binding, 635 nm fluorescence, higher = more signal
# Neurogenic locus notch homolog protein 3 (Homo sapiens), sequence (Q9UM47 whole entry, looked up): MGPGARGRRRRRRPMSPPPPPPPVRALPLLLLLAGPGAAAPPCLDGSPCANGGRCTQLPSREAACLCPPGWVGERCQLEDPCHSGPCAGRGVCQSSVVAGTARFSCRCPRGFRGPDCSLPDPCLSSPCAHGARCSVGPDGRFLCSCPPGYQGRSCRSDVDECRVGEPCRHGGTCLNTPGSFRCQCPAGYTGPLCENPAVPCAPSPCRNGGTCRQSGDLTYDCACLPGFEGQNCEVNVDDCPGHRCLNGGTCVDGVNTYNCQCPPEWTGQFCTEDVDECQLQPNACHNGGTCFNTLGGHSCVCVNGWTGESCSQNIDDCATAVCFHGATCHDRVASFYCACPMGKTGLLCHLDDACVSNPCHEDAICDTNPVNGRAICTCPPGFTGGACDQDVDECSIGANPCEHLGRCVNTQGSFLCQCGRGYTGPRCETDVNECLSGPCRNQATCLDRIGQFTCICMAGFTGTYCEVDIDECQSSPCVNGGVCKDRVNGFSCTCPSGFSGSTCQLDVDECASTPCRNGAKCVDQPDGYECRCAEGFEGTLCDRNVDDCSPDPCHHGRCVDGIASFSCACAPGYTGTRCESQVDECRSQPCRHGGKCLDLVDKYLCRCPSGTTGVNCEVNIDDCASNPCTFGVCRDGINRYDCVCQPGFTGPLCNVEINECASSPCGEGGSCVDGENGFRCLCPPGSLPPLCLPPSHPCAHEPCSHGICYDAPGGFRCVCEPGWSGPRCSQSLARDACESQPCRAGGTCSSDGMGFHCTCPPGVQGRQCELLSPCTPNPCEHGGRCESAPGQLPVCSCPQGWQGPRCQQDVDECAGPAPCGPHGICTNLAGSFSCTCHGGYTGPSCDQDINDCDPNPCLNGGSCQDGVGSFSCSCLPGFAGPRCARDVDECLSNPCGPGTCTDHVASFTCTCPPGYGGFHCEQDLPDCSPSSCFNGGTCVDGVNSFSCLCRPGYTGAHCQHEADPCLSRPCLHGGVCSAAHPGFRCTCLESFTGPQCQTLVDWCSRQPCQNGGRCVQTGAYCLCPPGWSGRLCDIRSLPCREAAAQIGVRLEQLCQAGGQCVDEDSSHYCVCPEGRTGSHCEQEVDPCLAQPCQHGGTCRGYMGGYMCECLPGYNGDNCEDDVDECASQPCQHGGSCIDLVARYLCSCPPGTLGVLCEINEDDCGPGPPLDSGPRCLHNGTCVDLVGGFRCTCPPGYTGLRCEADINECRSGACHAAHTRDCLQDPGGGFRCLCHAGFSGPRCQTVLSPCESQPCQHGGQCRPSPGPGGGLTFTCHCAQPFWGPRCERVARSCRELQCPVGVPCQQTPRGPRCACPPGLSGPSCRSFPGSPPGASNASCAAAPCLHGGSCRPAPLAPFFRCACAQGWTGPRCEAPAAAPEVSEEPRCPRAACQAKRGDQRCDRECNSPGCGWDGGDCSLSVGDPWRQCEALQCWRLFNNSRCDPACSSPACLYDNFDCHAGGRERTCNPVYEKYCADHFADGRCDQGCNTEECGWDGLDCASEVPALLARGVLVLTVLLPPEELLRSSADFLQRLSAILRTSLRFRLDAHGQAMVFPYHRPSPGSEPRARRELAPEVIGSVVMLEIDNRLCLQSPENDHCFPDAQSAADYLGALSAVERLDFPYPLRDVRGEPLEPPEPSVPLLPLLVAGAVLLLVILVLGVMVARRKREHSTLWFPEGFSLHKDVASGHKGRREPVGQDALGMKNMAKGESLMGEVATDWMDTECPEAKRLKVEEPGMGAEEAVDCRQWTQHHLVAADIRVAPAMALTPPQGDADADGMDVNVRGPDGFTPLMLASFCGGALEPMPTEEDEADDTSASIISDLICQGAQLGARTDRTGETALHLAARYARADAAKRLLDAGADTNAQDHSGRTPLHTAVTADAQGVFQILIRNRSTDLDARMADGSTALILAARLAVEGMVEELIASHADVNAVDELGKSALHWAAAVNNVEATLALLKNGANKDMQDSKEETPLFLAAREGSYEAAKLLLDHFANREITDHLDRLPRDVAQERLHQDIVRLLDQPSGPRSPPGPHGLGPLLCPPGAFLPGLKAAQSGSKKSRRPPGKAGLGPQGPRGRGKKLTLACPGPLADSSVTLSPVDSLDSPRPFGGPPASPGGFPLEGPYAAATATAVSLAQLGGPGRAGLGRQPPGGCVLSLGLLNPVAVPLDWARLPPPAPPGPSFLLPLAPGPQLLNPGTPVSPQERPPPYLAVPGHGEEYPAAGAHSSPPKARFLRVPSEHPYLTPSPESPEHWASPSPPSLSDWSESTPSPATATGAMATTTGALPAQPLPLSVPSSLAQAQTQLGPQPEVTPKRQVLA
# [10] = small-molecule microarray binders of probe aEGFR, primary screen, biochemical, biotinylated probe, 635/667 nm fluorescence (AID 1097); settings: higher = more signal;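 note: probe is a biotinylated anti-EGFR antibody binding compounds printed on slides; score combines fluorescence near 667 nm and signal to noise of each spot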
# [11] = tested on: Plasmodium falciparum Sir2 (PF13_0152, Sir2A); experiment: pfSir2 binders on small-molecule microarrays, primary screen, biochemical, small-molecule microarray, 635 nm fluorescence (AID 1098); settings: small-molecule microarray binding, fluorescence 635 nm; higher = more signal;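 note: score merges spot fluorescence intensity with its signal-to-noise ratio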
# [12] = small-molecule microarray binders of probe aDKK1, primary screen, biochemical, biotinylated probe, 635/667 nm fluorescence (AID 1099); settings: higher = more signal;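 note: score merges 667nm spot fluorescence with signal to noise across triplicate slides; reference of the scale not given here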
# [13] = small-molecule microarray binders of probe aCHRDL2, primary screen, biochemical, biotinylated probe, 635/667 nm fluorescence (AID 1100); settings: higher = more signal
# [14] = splicing luciferase reporter signal modulators, primary screen, spliceosome inhibition project, cell-based, HEK293, splice +/- reporter (AID 1101); settings: luminescence, 24 h, higher = more signal, called active from +8 up or from −8 down;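 note: HEK293 cells carrying a splicing-competent luciferase reporter gene; test concentration not given here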
# [15] = molecular target: Fibroblast growth factor 10 (Homo sapiens) (UniProt O15520); experiment: FGF10 binders on small-molecule microarrays, primary screen, biochemical, small-molecule microarray, 635 nm fluorescence (AID 1102); settings: FGF10 binding, fluorescence 635 nm, higher = more signal
# Fibroblast growth factor 10 (Homo sapiens), sequence (O15520 whole entry, looked up): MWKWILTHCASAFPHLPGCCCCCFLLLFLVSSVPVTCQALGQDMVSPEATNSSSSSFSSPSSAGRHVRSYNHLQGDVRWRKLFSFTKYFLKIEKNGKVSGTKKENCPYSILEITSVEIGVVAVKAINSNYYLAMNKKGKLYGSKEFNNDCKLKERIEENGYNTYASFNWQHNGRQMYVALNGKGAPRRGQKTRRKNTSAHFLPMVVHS
# [16] = tested on: glycogen synthase kinase-3 (GSK3A per assay name; protocol says GSK3B); experiment: GSK3 binders on small-molecule microarrays, primary screen, biochemical, small-molecule microarray, 635 nm fluorescence, GSK3A (AID 1103); settings: small-molecule microarray binding, fluorescence 635 nm; higher = more signal; note: the record names both GSK3A and GSK3B
# [17] = molecular target: Epidermal growth factor receptor (Homo sapiens) (UniProt P00533); experiment: EGFR binders on small-molecule microarrays, primary screen, biochemical, small-molecule microarray, 635 nm fluorescence (AID 1104); settings: EGFR binding, higher = more signal;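 note: score merges 667 nm emission intensity with spot signal to noise over triplicate slides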
# Epidermal growth factor receptor (Homo sapiens), sequence (P00533 whole entry, looked up): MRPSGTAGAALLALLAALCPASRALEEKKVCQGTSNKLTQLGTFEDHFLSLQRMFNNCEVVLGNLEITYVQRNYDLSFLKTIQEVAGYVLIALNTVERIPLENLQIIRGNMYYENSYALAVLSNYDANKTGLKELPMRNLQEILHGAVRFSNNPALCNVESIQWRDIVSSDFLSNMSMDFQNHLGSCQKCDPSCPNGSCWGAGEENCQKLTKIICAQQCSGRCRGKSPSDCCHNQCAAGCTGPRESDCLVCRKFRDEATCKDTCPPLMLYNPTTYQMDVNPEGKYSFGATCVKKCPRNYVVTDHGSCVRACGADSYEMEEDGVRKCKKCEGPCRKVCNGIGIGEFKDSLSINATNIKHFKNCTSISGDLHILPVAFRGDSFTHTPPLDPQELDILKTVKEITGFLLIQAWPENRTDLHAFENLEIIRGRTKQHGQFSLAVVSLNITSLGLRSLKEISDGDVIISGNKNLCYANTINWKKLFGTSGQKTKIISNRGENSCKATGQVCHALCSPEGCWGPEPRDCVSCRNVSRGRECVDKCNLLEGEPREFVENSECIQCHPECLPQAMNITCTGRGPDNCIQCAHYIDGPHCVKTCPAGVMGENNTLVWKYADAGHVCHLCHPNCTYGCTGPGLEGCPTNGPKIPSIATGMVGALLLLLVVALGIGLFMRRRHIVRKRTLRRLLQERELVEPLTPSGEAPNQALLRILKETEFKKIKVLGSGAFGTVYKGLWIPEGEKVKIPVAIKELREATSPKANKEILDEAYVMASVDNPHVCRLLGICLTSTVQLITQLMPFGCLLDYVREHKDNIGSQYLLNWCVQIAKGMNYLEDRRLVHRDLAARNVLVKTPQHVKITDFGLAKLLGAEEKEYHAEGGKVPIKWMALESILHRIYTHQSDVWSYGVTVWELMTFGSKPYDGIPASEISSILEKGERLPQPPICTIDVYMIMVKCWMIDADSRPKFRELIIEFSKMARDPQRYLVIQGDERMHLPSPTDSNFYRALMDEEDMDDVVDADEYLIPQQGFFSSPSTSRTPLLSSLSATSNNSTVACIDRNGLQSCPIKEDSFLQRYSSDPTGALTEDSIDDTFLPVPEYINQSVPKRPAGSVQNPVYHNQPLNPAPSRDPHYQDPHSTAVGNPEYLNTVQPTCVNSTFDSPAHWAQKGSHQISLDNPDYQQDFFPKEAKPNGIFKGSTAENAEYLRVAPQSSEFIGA
# [18] = molecular target: Follistatin-related protein 3 (Homo sapiens) (UniProt O95633); experiment: FSTL3 binders on small-molecule microarrays, primary screen, biochemical, small-molecule microarray, 635 nm fluorescence (AID 1105); settings: FSTL3 binding, higher = more signal;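 note: score merges emission near 667 nm and signal to noise per printed spot across three slides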
# Follistatin-related protein 3 (Homo sapiens), sequence (O95633 whole entry, looked up): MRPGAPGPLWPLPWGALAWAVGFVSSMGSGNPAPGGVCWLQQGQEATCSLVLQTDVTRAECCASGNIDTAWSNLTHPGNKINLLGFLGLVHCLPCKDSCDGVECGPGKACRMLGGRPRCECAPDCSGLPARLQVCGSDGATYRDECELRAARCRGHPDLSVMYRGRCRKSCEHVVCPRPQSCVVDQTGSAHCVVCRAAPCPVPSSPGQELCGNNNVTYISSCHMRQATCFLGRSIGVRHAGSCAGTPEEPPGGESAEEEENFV
# [19] = molecular target: Dickkopf-related protein 1 (Homo sapiens) (UniProt O94907); experiment: DKK1 binders on small-molecule microarrays, primary screen, biochemical, small-molecule microarray, 635 nm fluorescence scan (AID 1106); settings: DKK1 binding, higher = more signal;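 note: score merges emission near 667 nm with signal to noise over three replicate slides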
# Dickkopf-related protein 1 (Homo sapiens), sequence (O94907 whole entry, looked up): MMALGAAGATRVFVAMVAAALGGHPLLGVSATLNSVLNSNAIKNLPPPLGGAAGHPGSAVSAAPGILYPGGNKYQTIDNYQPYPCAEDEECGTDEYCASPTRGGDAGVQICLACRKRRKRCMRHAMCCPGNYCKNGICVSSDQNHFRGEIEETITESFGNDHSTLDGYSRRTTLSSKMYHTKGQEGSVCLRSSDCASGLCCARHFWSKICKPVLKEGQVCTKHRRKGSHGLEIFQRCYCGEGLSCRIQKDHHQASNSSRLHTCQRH
# [20] = tested on: Inhibin beta A chain (activin A); experiment: INHBA (activin A) binders on microarrays, primary screen, biochemical, small-molecule microarray, 635 nm fluorescence scan (AID 1107); settings: small-molecule microarray binding, higher = more signal;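 note: mouse activin A protein probed at 4.33 µg/mL on printed slides; score merges bound-protein fluorescence near 667 nm with spot signal-to-noise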
smiles,measurement,setting,value
CO[C@H]1O[C@H](CO)[C@@H](OC(=O)Nc2ccccc2-c2ccccc2)[C@H](OC(=O)Nc2ccccc2)[C@H]1OC(=O)Nc1ccccc1,composite z-score,[1],1.54
same,z-score,[2],1.81 (inactive)
same,z-score,[3],1.21 (inactive)
same,z-score,[4],5.33 (inactive)
same,composite z-score,[5],3.12
same,z-score,[6],0.517 (inactive)
same,composite z-score,[7],0.208
same,composite z-score,[8],1.2
same,composite z-score,[9],1.1
same,composite z-score,[10],0.0903
same,composite z-score,[11],1.43
same,composite z-score,[12],0.821
same,composite z-score,[13],0.886
same,z-score,[14],-0.299 (inactive)
same,composite z-score,[15],1.45
same,composite z-score,[16],1.33
same,composite z-score,[17],0.41
same,composite z-score,[18],1.41
same,composite z-score,[19],0.993
same,composite z-score,[20],0.352
C[N+](C)(C)CCCC[C@@H]1NC(=O)[C@@H]2C[C@H](C(=O)NCc3ccc(F)cc3)[C@H](c3ccc(O)cc3)N2C1=O,composite z-score,[1],0.116
same,z-score,[2],0.166 (inactive)
same,z-score,[3],0.519 (inactive)
same,z-score,[4],0.425 (inactive)
same,composite z-score,[5],1.76
same,z-score,[6],-0.66 (inactive)
same,composite z-score,[7],-0.139
same,composite z-score,[8],0.401
same,composite z-score,[9],-0.146
same,composite z-score,[10],-0.271
same,composite z-score,[11],1.12
same,composite z-score,[12],-0.277
same,composite z-score,[13],0.216
same,z-score,[14],1.26 (inactive)
same,composite z-score,[15],0.535
same,composite z-score,[16],-0.933
same,composite z-score,[17],-0.617
same,composite z-score,[18],-0.249
same,composite z-score,[19],0.549
same,composite z-score,[20],-0.879
COC(=O)[C@@]1(Cc2ccc(F)cc2)[C@H]2c3cc(C(=O)N4CCCC4)n(Cc4ccccn4)c3C[C@H]2CN1C(=O)c1ccccc1,composite z-score,[1],0.159
same,z-score,[2],0.269 (inactive)
same,z-score,[3],-0.289 (inactive)
same,z-score,[4],0.856 (inactive)
same,composite z-score,[5],3.32
same,z-score,[6],-1.76 (inactive)
same,composite z-score,[7],0.361
same,composite z-score,[8],-0.108
same,composite z-score,[9],0.841
same,composite z-score,[10],0.33
same,composite z-score,[11],0.919
same,composite z-score,[12],0.757
same,composite z-score,[13],1.08
same,z-score,[14],-1.88 (inactive)
same,composite z-score,[15],0.426
same,composite z-score,[16],0.453
same,composite z-score,[17],0.214
same,composite z-score,[18],0.156
same,composite z-score,[19],-0.398
same,composite z-score,[20],0.855
O=C(NCC(O)CO)C1N=C(c2ccc(OCCCO)cc2)N(c2ccccc2)O1 (stereo not given),composite z-score,[1],1.55
same,z-score,[2],-0.375 (inactive)
same,z-score,[3],-0.243 (inactive)
same,z-score,[4],0.13 (inactive)
same,composite z-score,[5],1.8
same,z-score,[6],0.153 (inactive)
same,composite z-score,[7],-0.196
same,composite z-score,[8],1.19
same,composite z-score,[9],0.882
same,composite z-score,[10],-0.0531
same,composite z-score,[11],-0.144
same,composite z-score,[12],-0.12
same,composite z-score,[13],-0.104
same,z-score,[14],-1.13 (inactive)
same,composite z-score,[15],0.897
same,composite z-score,[16],0.65
same,composite z-score,[17],0.195
same,composite z-score,[18],0.799
same,composite z-score,[19],0.433
same,composite z-score,[20],-0.899
O=C(NCc1ccccc1)[C@@H]1c2ccccc2C(=O)N(Cc2ccc(OC(F)(F)F)cc2)[C@H]1c1ccc(CO)cc1,composite z-score,[1],0.594
same,z-score,[2],-0.347 (inactive)
same,z-score,[3],-0.753 (inactive)
same,z-score,[4],-0.574 (inactive)
same,composite z-score,[5],2.62
same,z-score,[6],0.301 (inactive)
same,composite z-score,[7],-0.128
same,composite z-score,[8],-0.262
same,composite z-score,[9],-0.577
same,composite z-score,[10],0.148
same,composite z-score,[11],1.34
same,composite z-score,[12],0.658
same,composite z-score,[13],-0.0614
same,z-score,[14],-1.19 (inactive)
same,composite z-score,[15],-0.354
same,composite z-score,[16],0.37
same,composite z-score,[17],-0.942
same,composite z-score,[18],-0.88
same,composite z-score,[19],-0.808
same,composite z-score,[20],-0.187
C=CC[C@@]12N=C(c3ccc(OCCCO)cc3)O[C@@H]1c1ccccc1N(CCC)C2=O,composite z-score,[1],1.55
same,z-score,[2],-1.01 (inactive)
same,z-score,[3],-2.42 (inactive)
same,z-score,[4],-0.71 (inactive)
same,composite z-score,[5],3.12
same,z-score,[6],1.34 (inactive)
same,composite z-score,[7],0.219
same,composite z-score,[8],0.916
same,composite z-score,[9],1.07
same,composite z-score,[10],-0.108
same,composite z-score,[11],1.58
same,composite z-score,[12],0.257
same,composite z-score,[13],0.952
same,z-score,[14],-0.457 (inactive)
same,composite z-score,[15],0.85
same,composite z-score,[16],1.25
same,composite z-score,[17],0.153
same,composite z-score,[18],1.15
same,composite z-score,[19],-0.0879
same,composite z-score,[20],1.19
NC(=O)NCC#Cc1ccc2c(c1)[C@]1(C(=O)N2)[C@H](c2ccc(OCCO)cc2)N2[C@H](c3ccccc3)[C@H](c3ccccc3)OC(=O)[C@H]2[C@@H]1C(=O)NC[C@H](O)c1ccccc1,composite z-score,[1],0.26
same,z-score,[2],2.87 (inactive)
same,z-score,[3],1.98 (inactive)
same,z-score,[4],3.9 (inactive)
same,composite z-score,[5],0.741
same,z-score,[6],2.55 (inactive)
same,composite z-score,[7],0.0041
same,composite z-score,[8],0.565
same,composite z-score,[9],-0.311
same,composite z-score,[10],-0.141
same,composite z-score,[11],1.24
same,composite z-score,[12],0.0619
same,composite z-score,[13],0.909
same,z-score,[14],0.199 (inactive)
same,composite z-score,[15],0.131
same,composite z-score,[16],-0.708
same,composite z-score,[17],-0.256
same,composite z-score,[18],-0.216
same,composite z-score,[19],-0.229
same,composite z-score,[20],0.902
[N-]=[N+]=NCc1ccccc1[C@@H]1OC(c2ccc(OCCCO)cc2)=N[C@]1(Cc1ccccc1N=[N+]=[N-])C(=O)O,composite z-score,[1],1.48
same,z-score,[2],-0.282 (inactive)
same,z-score,[3],-1.64 (inactive)
same,z-score,[4],-0.794 (inactive)
same,composite z-score,[5],3.13
same,z-score,[6],-0.0956 (inactive)
same,composite z-score,[7],0.515
same,composite z-score,[8],-0.0626
same,composite z-score,[9],1.11
same,composite z-score,[10],0.439
same,composite z-score,[11],1.45
same,composite z-score,[12],1.35
same,composite z-score,[13],1.11
same,z-score,[14],-1.48 (inactive)
same,composite z-score,[15],1.15
same,composite z-score,[16],1.26
same,composite z-score,[17],0.268
same,composite z-score,[18],1.03
same,composite z-score,[19],-0.075
same,composite z-score,[20],0.848
CCCC#C[Si](O[C@H](CC)c1cn(Cc2ccccc2)nn1)(C(C)C)C(C)C,composite z-score,[1],1.49
same,z-score,[2],-1.25 (inactive)
same,z-score,[3],-14.6 (active)
same,z-score,[4],-3.55 (inactive)
same,composite z-score,[5],1.72
same,z-score,[6],0.657 (inactive)
same,composite z-score,[7],0.052
same,composite z-score,[8],1.31
same,composite z-score,[9],1.09
same,composite z-score,[10],0.0458
same,composite z-score,[11],0.524
same,composite z-score,[12],0.109
same,composite z-score,[13],-0.263
same,z-score,[14],-0.539 (inactive)
same,composite z-score,[15],0.852
same,composite z-score,[16],0.49
same,composite z-score,[17],0.375
same,composite z-score,[18],1.11
same,composite z-score,[19],0.576
same,composite z-score,[20],-0.0374
CC(C)(C)N1CC=CC23O[C@@H]4/C=C\CCCOC(=O)C4[C@H]2C(=O)N(CCCO)[C@@H]3C1=O (stereo not given in full),composite z-score,[1],0.477
same,z-score,[2],-1.01 (inactive)
same,z-score,[3],0.0214 (inactive)
same,z-score,[4],-0.766 (inactive)
same,composite z-score,[5],1.11
same,z-score,[6],-0.282 (inactive)
same,composite z-score,[7],-0.279
same,composite z-score,[8],-0.877
same,composite z-score,[9],0.0017
same,composite z-score,[10],-0.129
same,composite z-score,[11],1.18
same,composite z-score,[12],-0.396
same,composite z-score,[13],-0.006
same,z-score,[14],0.539 (inactive)
same,composite z-score,[15],-0.795
same,composite z-score,[16],-0.416
same,composite z-score,[17],-1.33
same,composite z-score,[18],-0.996
same,composite z-score,[19],-1.07
same,composite z-score,[20],0.076
